VDR inhibitor = inhibitors of human vitamin D receptor | 400,000 tested, 0.93% active | Potency, µM, without a hit: max response, negative = inhibition, actives largely listed as inhibitors | AID 504847 | VDR-SRC2-3 peptide fluorescence polarization, 2 h; note: % is set by controls: 0 for no effect and ±100 for the full control effect
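After 23 nl compound addition and a short centrifugation, plates sat for 2 hours at ambient temperature; polarization of fluorescence then indicated loss of VDR binding to peptide SRC2-3.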
G9a block = G9a (human) methyltransferase inhibition; Potency, µM (top dose mostly 102 µM), without a hit: at the top dose activity, negative = inhibition, usual class: inhibitors; 350,000 tested, 8.8% active; G9a H3K9 monomethylation, AlphaScreen, 2 h; AID 504332; Q96KQ7; note: % is set by controls: 0 for no effect and ±100 for the full control effect; nearly all actives have a fitted effect of over 75% in size
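Signal arises when biotinylated H3K9 peptide, once monomethylated, bridges streptavidin donor and antibody-captured acceptor beads. Enzyme at 20 nM was preincubated 15 min with test compounds; peptide 500 nM and SAM 20 uM then reacted for 2 h.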
Sfp PPTase inh = blocks B. subtilis Sfp PPTase activity | Biochemical Sfp PPTase activity, qHTS | 310,000 tested, 3.5% active | Q9F4F7 | Potency, µM, inactives show largest response in the series, negative = inhibition, hits mostly inhibitors;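 note: the enzyme is Sfp with the accession as filed and its product quenches rhodamine fluorescence; 0% = enzyme reaction without inhibitor and -100% = no enzyme wells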
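Buffer: 50 mM Hepes-Na pH 7.6, 10 mM MgCl2, 0.01% Nonidet P-40, 0.01% BSA. Enzyme 15 nM, pre-exposed to compound 15 min; substrates then added and fluorescence change tracked over 30 min.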
Glioma ERSR ind = ER stress response induction in glioma | U87-MG GRP78 promoter luciferase reporter, 16 h | Potency, µM, without a hit: at the highest dose activation, hits mostly activators | 420,000 tested, 0.02% active | AID 602332; note: series mostly up to about 76 µM; % of control where 0% means no effect; nearly all actives have a fitted effect of over 35% in size
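ERSR induction read as luciferase luminescence (Bright-Glo, 10 min at room temperature) in stably transfected human U87-MG glioma cells exposed to compounds for 16 h, using GRP78 as sensor.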
12-LOX inh = inhibitors of human 12S-lipoxygenase ALOX12 | purified 12hLO, xylenol orange hydroperoxide absorbance | Potency, µM (titrated, usually from 108 µM), without a hit: top-dose activity change, negative = inhibition, usual class: inhibitors | 580,000 tested, 1.1% active | AID 1671190; note: % is set by controls: 0 for no effect and ±100 for the full control effect
Target sequence (P18054 whole entry, looked up): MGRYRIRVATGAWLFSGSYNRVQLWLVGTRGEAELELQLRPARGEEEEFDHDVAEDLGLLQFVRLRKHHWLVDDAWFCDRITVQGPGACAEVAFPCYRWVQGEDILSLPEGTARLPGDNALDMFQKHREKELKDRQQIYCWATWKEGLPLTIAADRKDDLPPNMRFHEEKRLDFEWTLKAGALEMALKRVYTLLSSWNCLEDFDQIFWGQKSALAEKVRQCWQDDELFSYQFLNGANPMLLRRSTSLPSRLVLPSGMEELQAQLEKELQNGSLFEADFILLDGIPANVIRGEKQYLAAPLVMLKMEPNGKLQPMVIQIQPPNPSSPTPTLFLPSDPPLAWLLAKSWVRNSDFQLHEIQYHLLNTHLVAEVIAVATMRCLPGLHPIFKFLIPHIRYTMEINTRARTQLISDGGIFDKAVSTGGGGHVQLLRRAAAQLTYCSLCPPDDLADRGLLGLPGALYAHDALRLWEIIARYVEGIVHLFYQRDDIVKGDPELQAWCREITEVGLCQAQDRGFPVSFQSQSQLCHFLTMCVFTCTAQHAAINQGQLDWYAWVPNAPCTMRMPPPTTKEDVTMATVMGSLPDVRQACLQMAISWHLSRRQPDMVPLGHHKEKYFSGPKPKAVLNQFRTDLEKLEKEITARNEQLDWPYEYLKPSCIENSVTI
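Purified human 12hLO (150 nM final) in 25 mM Hepes, 0.01% Triton X-100, pH 7.0 was preincubated 15 min at room temperature with compound. Then 40 uM arachidonic acid was added, 30 min. Hydroperoxide was read by Fe-XO absorbance ratio 573/405 nm.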
* hit, by the source's call; u = inconclusive; x = no result given; ! = a repeat was not active; [ ] = dose if it differs, or a comment. Only a selection was taken, and hits are over-represented in it overall. Calls come from the whole dose curve; as a rule, active = well fitted curve in the direction sought with a large enough effect; inconclusive = small, poorly fitted or top-dose-only effect, or another doubt; inactive = no such curve, though single readings can be large; an effect the other way counts as inactive or inconclusive. Potency is the fitted concentration of half-maximal effect.

SMILES	VDR inhibitor	G9a block	Sfp PPTase inh	Glioma ERSR ind	12-LOX inh
CCN(CC)Cc1ccccc1CNC(=O)C12CC3CC(CC(NC(C)=O)(C3)C1)C2	x	x	x	x	3%
CC(=O)NC1=C(NC2CCS(=O)(=O)C2)C(=O)c2ccccc2C1=O (stereo not drawn)	u	1.8µM*	32µM*	-5%	-28%
CC1=C(C)/C(=N\OS(=O)(=O)c2ccccc2)C=CC1=O	35µM*	16µM*	40µM*	-17%	x
O=C(c1ccc2c(c1)OCO2)N1CCN(c2nnc3ccccn23)CC1	x	x	x	x	38%
O=C(Nc1ccc(N2CCCC2)cc1)c1cccc(-c2cc3ccccc3oc2=O)c1	u	1.6µM*	16µM*	3%	11µM*
COc1cccc(-c2ccc3ncnc(N4CCN(C)CC4)c3c2)c1	u	3%[0.501 µM]	18%	-4%	-13%
Cc1ccc(-c2nnn(CC(=O)N(CC3CCCO3)C(C(=O)NC3CCCC3)c3ccc(F)cc3)n2)o1 (stereo not drawn)	-4%	3%[59 µM]	12%	-4%	23%
O=C1C=C(c2cccc(Cl)c2O)C[C@@H](c2ccc(Cl)cc2)C1	-1%	22%[2.33 µM]	x	-3%	11µM*
COc1ccc(-c2noc([C@@H]3Cc4nc[nH]c4CN3C(=O)Nc3ccccc3)n2)cc1	x	x	x	x	29%[176 µM]
Fc1ccc(Nc2nc(-c3cccnc3)cs2)cc1	-12%	18%	11%	4%	5%
COC(=O)c1cnc(NNC(=O)c2ccc([N+](=O)[O-])cc2)nc1C(F)(F)F	15%	2%	11%	-3%	465%
O=C(O)c1ccc(S(=O)(=O)Cc2ccccc2)cc1	-13%	12%[12.7 µM]	2%	-2%	-12%
CC(=O)Nc1ccc(NC(=O)C2CC(=O)N(Cc3ccco3)C2)cc1 (stereo not drawn)	u	16µM*	x	-4%	u
COC(=O)c1ccc(COC(=O)c2cc3c(s2)CCC3)o1	x	x	x	x	8.9µM*
CC1C2(C)OC(=N)C(C#N)(C(C)O2)C1(C#N)C#N (stereo not drawn)	5%	71µM*	-10%	-3%	x
Cc1ccc(-c2csc(NC(=O)COC(=O)c3ccc(F)cc3Cl)n2)cc1	x	x	x	x	-6%
COC(=O)c1ccc(COC(=O)c2cc3c(s2)CCCCC3)o1	x	x	x	x	-27%
CC(=O)Nc1nc(-c2cccs2)cs1	6%	u	50µM*	13%	0%
CNS(=O)(=O)c1cccc(C(=O)OCC(=O)/C=C2/N(C)c3ccccc3C2(C)C)c1	11%	-43%[59 µM]	4%	-6%	-14%
COc1ccc(/C=C2/CC/C(=C\c3ccc(OC)c(OC)c3OC)C2=O)c(OC)c1OC	-23%	7.9µM*	-3%	-3%	6%
CCc1ccc(C2CC(c3ccccc3)Nc3nc(N)nn32)cc1 (stereo not drawn)	-9%	6%	6%	-1%	11%[57.4 µM]
Cc1ccccc1-c1nc(CS(=O)(=O)CC(=O)NCc2ccc3c(c2)OCO3)c(C)o1	-22%	50µM*	0%	0%	-8%[57.4 µM]
CC(=O)c1ccc(-c2ccc(C(=O)N3CCN(c4ccc(F)cc4)CC3)o2)cc1	17%	32µM*	-11%	6%	-3%
Cc1cccc(CSc2nc3c(c(-c4cccs4)c2C#N)CN(C)CC3)c1	u	u	-26%	-3%	-27%
COc1ccc(NC(=O)C2CC(=O)n3ncnc3N2)cc1 (stereo not drawn)	-3%	-8%[59 µM]	18%	-4%	-3%
SMILES	VDR inhibitor	G9a block	Sfp PPTase inh	Glioma ERSR ind	12-LOX inh
C=CCNc1nc(-c2sc(NC(=O)CC)nc2C)cs1	-10%	8.9µM*	-18%	10%	u
CCOC(=O)C(=O)Nc1nnc2n1CCS2	-11%	1.6µM*	x	-3%	-6%
C=C(C)COc1ccc(C(=O)Nc2ccccc2)cc1	x	x	x	x	-4%
CCOC(=O)c1ccc(S(=O)(=O)N2CCN(CC3CC=CCC3)CC2)cc1 (stereo not drawn)	4%	-1%	20%	-6%	-5%
CC(C)(C)c1ccc(C(=O)Oc2ccc3c(c2)OCC3=O)cc1	14%	50µM*	-1%	2%	23%
O=C(C1CCCN(Cc2ccc3c(c2)OCO3)C1)N1CCCC1 (stereo not drawn)	9%	10µM*	-12%	-6%	u
Cc1cc(N2CCN(C)CC2)nc2ccc(NC(=S)N3CCN(c4ccc(Cl)cc4)CC3)cc12	-7%	40µM*	45µM*	-3%	-3%
COc1ccc(Cl)cc1S(=O)(=O)n1ccnc1C(C)C	-27%	50µM*	3%	-5%	x
COc1ccccc1-c1cc(C(=O)NCCc2ccc(Cl)cc2)nc2c1cnn2C	x	x	x	x	0%[6.33 µM]
Oc1c(N=NC(=S)Nc2ccccc2F)c2ccccc2n1Cc1ccccc1	-5%	18µM*	6%	-4%	-13%
COc1ccc(C2N(c3ccc(C)cc3)CCN2c2ccc(C)cc2)cc1O	5%	18µM*	12%	3%	-11%
COc1ccc([C@@H]2c3c(C)nn(-c4ccccc4)c3NC(=O)[C@H]2NC(=O)c2ccc(Cl)cc2)cc1	x	x	x	x	18%
Cc1cc(OCC(=O)Nc2ccc3c(c2)OCCO3)c2c(C)cc(=O)oc2c1	x	x	x	x	42%
CCOC(=O)C1CCCN(S(=O)(=O)c2ccc3c4c2CC(=O)N4CC(C)S3)C1 (stereo not drawn)	-4%	45µM*	0%	-2%	2%
C=CCNc1nc(-c2sc(NC(C)=O)nc2C)cs1	u	18µM*	-21%	7%	u
CCN(CC)CCNC(=O)c1ccc(NC(C)=O)cc1	-14%	-9%[59 µM]	6%	-1%	1%
CCOc1ccc2nc(NC(=O)CN3C(=O)NC4(CCCC4)C3=O)sc2c1	-5%	50µM*	x	3%	3%
Cc1nccn1CCNC(=O)CCC[C@@H]1[C@H]2CCCN3CCC[C@@H](CN1Cc1ccccc1)[C@@H]23	x	x	x	x	79%
CC(NC(=O)CSc1nc2c(c(C(F)(F)F)n1)CCc1ccccc1-2)c1ccccc1 (stereo not drawn)	-2%	12%[59 µM]	16%	-10%	-7%
CCCC(=O)Nc1ccc(C(=O)Nc2cc(C)cc(C)c2)cc1	x	x	x	x	9%
Oc1ccc(/C=N/N=C/c2ccc(O)c(O)c2)cc1O	-7%	35µM*	-16%	11%	1.1µM*
CC1=CC(C)(C)NC(=S)N1c1ccc(C)cc1	3%	-9%[59 µM]	11%	-3%	-17%
Cc1cn2nc(C(=O)N3CCN(C(=O)c4ccc(C)s4)CC3)cc2c(=O)[nH]1	x	x	x	x	24%
O=c1ccc(S(=O)(=O)N2CCCC2)cn1Cc1ncc(-c2ccc(F)cc2)o1	x	x	x	x	-20%
COc1ccc2nc(C[C@@H]3C[C@@H](C(C)C)[C@H](CNC4CCCCC4)C=C3C)[nH]c2c1	x	x	x	x	-27%[176 µM]
SMILES	VDR inhibitor	G9a block	Sfp PPTase inh	Glioma ERSR ind	12-LOX inh
COc1cccc(C(=O)N2CCC(N3C[C@H](O)C[C@H]3C(=O)Nc3ccc(F)cc3)CC2)c1	x	x	x	x	31%
CCn1c(CSc2nc3ccccc3s2)n[nH]c1=S	10%	2.8µM*	1%	-2%	32µM*
O=C1NCc2ccccc2CC12CCN(Cc1ccnc3ccccc13)CC2	x	x	x	x	28µM*
CCN(CC)C(C)CNC(=O)NC1CC1 (stereo not drawn)	x	x	x	x	-10%
COc1cccc(CNc2nc3ccc(C)cc3n3cnnc23)c1	-2%	-2%	5%	-3%	0%
CCOC(=O)c1sc(=S)n(C)c1NC(=O)c1ccccc1Cl	u	7.9µM*	18µM*	-5%	u

Screens deposited in PubChem by National Center for Advancing Translational Sciences (NCATS).
